# The source made the active and inactive calls.
# How the values were obtained:
# [1] = test system: Plasmodium falciparum Sir2 (PF13_0152, Sir2A); experiment: pfSir2 binders on small-molecule microarrays, primary screen, biochemical, small-molecule microarray, 635 nm fluorescence (AID 1098); settings: small-molecule microarray binding, fluorescence 635 nm; higher = more signal;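 also: score merges spot fluorescence intensity with its signal-to-noise ratio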
# [2] = small-molecule microarray binders of probe aDKK1, primary screen, biochemical, biotinylated probe, 635/667 nm fluorescence (AID 1099); settings: higher = more signal;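 also: score merges 667nm spot fluorescence with signal to noise across triplicate slides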
# [3] = small-molecule microarray binders of probe aCHRDL2, primary screen, biochemical, biotinylated probe, 635/667 nm fluorescence (AID 1100); settings: higher = more signal
# [4] = splicing luciferase reporter signal modulators, primary screen, spliceosome inhibition project, cell-based, HEK293, splice +/- reporter (AID 1101); settings: luminescence, 24 h, higher = more signal, called active from +8 up or from −8 down;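 also: HEK293 cells carrying a splicing-competent luciferase reporter gene; test concentration not given here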
# [5] = target: Fibroblast growth factor 10 (Homo sapiens) (UniProt O15520); experiment: FGF10 binders on small-molecule microarrays, primary screen, biochemical, small-molecule microarray, 635 nm fluorescence (AID 1102); settings: FGF10 binding, fluorescence 635 nm, higher = more signal
# Sequence of Fibroblast growth factor 10 (Homo sapiens) (O15520 whole entry, looked up): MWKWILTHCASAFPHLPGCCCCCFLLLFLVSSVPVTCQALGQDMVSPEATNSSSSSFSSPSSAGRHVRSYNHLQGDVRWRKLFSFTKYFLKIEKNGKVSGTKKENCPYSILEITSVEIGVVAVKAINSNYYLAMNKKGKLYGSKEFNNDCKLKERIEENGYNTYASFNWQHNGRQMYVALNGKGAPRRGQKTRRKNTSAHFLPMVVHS
# [6] = test system: glycogen synthase kinase-3 (GSK3A per assay name; protocol says GSK3B); experiment: GSK3 binders on small-molecule microarrays, primary screen, biochemical, small-molecule microarray, 635 nm fluorescence, GSK3A (AID 1103); settings: small-molecule microarray binding, fluorescence 635 nm; higher = more signal; also: the record names both GSK3A and GSK3B
# [7] = target: Epidermal growth factor receptor (Homo sapiens) (UniProt P00533); experiment: EGFR binders on small-molecule microarrays, primary screen, biochemical, small-molecule microarray, 635 nm fluorescence (AID 1104); settings: EGFR binding, higher = more signal;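 also: score merges 667 nm emission intensity with spot signal to noise over triplicate slides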
# Sequence of Epidermal growth factor receptor (Homo sapiens) (P00533 whole entry, looked up): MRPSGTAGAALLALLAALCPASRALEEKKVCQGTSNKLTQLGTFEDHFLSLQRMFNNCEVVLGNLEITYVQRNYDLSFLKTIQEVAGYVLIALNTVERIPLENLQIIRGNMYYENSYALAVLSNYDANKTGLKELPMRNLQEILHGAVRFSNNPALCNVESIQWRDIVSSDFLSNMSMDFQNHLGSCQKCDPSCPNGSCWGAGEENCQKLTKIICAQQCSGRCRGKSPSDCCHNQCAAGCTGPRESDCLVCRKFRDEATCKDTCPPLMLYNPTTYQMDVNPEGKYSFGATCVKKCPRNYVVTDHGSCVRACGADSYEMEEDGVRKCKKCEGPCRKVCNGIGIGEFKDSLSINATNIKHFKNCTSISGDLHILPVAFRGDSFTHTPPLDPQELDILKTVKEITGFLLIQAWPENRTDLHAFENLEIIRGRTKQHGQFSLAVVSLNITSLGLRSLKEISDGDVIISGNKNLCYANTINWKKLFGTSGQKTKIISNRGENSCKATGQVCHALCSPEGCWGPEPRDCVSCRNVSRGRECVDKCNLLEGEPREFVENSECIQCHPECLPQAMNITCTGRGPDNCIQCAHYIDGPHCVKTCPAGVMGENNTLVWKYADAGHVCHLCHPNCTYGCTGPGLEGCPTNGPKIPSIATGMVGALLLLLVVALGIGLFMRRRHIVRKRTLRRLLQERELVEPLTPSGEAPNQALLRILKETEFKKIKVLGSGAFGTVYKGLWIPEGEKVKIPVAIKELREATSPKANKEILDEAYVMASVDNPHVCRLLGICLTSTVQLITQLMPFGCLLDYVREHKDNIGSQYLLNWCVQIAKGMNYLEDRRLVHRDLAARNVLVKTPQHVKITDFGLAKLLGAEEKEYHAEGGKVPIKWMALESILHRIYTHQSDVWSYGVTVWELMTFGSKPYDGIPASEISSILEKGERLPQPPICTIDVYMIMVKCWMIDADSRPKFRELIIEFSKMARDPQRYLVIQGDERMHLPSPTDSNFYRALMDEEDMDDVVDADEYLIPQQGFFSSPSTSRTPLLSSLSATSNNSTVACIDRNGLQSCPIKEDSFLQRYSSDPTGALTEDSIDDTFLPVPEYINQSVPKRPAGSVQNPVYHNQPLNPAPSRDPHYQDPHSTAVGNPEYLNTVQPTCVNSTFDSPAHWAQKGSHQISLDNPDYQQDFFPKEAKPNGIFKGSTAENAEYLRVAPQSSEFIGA
# [8] = target: Follistatin-related protein 3 (Homo sapiens) (UniProt O95633); experiment: FSTL3 binders on small-molecule microarrays, primary screen, biochemical, small-molecule microarray, 635 nm fluorescence (AID 1105); settings: FSTL3 binding, higher = more signal;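 also: score merges emission near 667 nm and signal to noise per printed spot across three slides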
# Sequence of Follistatin-related protein 3 (Homo sapiens) (O95633 whole entry, looked up): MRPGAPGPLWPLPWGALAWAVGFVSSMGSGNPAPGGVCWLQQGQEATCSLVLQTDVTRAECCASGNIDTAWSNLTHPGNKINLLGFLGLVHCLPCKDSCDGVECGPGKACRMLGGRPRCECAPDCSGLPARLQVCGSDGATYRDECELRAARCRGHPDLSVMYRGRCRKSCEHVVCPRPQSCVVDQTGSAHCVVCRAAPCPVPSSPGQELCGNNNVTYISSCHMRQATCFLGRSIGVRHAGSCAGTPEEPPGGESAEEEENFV
# [9] = target: Dickkopf-related protein 1 (Homo sapiens) (UniProt O94907); experiment: DKK1 binders on small-molecule microarrays, primary screen, biochemical, small-molecule microarray, 635 nm fluorescence scan (AID 1106); settings: DKK1 binding, higher = more signal;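 also: score merges emission near 667 nm with signal to noise over three replicate slides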
# Sequence of Dickkopf-related protein 1 (Homo sapiens) (O94907 whole entry, looked up): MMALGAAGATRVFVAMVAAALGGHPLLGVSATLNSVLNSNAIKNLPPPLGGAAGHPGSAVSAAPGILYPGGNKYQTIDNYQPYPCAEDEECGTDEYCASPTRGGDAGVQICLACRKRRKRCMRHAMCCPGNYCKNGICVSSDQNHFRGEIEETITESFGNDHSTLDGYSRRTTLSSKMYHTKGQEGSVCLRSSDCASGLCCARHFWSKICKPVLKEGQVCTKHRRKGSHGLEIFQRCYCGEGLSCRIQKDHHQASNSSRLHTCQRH
# [10] = test system: Inhibin beta A chain (activin A); experiment: INHBA (activin A) binders on microarrays, primary screen, biochemical, small-molecule microarray, 635 nm fluorescence scan (AID 1107); settings: small-molecule microarray binding, higher = more signal;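 also: mouse activin A protein probed at 4.33 µg/mL on printed slides; score merges bound-protein fluorescence near 667 nm with spot signal-to-noise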
# [11] = test system: Human papillomavirus type 1a protein E7 (residues 44-93); experiment: HPV1a E7 fragment binders on microarrays, primary screen, biochemical, small-molecule microarray, residues 44-93, 635 nm fluorescence (AID 1108); settings: small-molecule microarray binding, fluorescence 635 nm; higher = more signal;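 also: E7 fragment applied at 1 µg/mL in TBST for 1 h at 4 C; score combines spot fluorescence with its signal to noise ratio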
# [12] = modulators of HCV replicon luciferase signal, primary screen, HCV replication inhibitor project, Huh7 cells, luciferase reporter (AID 1109); settings: 48 h, higher = more signal;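 also: huh7 hepatoma cells harbouring a luciferase neomycin HCV replicon reporter; luciferase luminescence as measure of HCV replicon replication; test concentration not given here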
# [13] = target: Left-right determination factor 2 (Homo sapiens) (UniProt O00292); experiment: LEFTY2 binders on small-molecule microarrays, primary screen, biochemical, small-molecule microarray, 635 nm fluorescence scan (AID 1110); settings: LEFTY2 binding, higher = more signal
# Sequence of Left-right determination factor 2 (Homo sapiens) (O00292 whole entry, looked up): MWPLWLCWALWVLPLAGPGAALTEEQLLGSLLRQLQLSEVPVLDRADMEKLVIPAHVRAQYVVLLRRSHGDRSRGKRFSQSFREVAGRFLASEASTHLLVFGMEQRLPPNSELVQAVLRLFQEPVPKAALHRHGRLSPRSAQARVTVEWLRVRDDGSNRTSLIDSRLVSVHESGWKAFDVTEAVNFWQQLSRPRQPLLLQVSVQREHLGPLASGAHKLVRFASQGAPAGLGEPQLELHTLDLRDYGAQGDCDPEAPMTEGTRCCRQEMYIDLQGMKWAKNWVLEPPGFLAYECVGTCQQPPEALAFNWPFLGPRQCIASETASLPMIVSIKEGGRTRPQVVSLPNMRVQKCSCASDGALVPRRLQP
# [14] = target: Calmodulin-1 (Homo sapiens) (UniProt P0DP23); experiment: CALM1 binders on microarrays, EGTA buffer, profiling panel, biochemical, small-molecule microarray, Cy5-labelled CALM1 (AID 1111); settings: Cy5-CALM1 binding fluorescence, higher = more signal;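 also: labelled calmodulin applied in Tris saline Tween buffer holding calcium plus EGTA and DTT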
# [15] = target: Calmodulin-1 (Homo sapiens) (UniProt P0DP23); experiment: calcium-bound CALM1 binders on microarrays, profiling panel, artefact control for SMM control-protein annotation, biochemical, small-molecule microarray, Cy5-labelled CALM1, plus calcium (AID 1112); settings: Cy5-CALM1 binding fluorescence, higher = more signal;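 also: score merges spot fluorescence with signal to noise from triplicate slides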
# [16] = small-molecule microarray binders of probe aWnt5a, primary screen, biochemical, biotinylated probe, 635/667 nm fluorescence (AID 1113); settings: higher = more signal;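 also: score merges 667 nm fluorescence intensity with signal-to-noise per printed feature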
# [17] = small-molecule microarray binders of probe aShh, primary screen, biochemical, biotinylated probe, 635/667 nm fluorescence (AID 1114); settings: higher = more signal;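 also: probe is biotin-labelled aShh protein from a stem cell growth factor screen; measures binding of labelled protein to compounds printed on the slide; score merges feature fluorescence at 667 nm with signal-to-noise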
# [18] = small-molecule microarray binders of probe aNog, primary screen, biochemical, biotinylated probe, 635/667 nm fluorescence (AID 1115); settings: higher = more signal;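 also: probe is biotinylated aNog protein used at 0.15 µg/mL for 1 h at 4 C; z-score combines 667 nm fluorescence of each spot with its signal to noise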
# [19] = target: Torsin-1A-interacting protein 1 (Homo sapiens) (UniProt Q5JTV8); experiment: LAP1 binders from COS7 cell lysate, primary screen, small-molecule microarray, 635/667 nm fluorescence (AID 1116); settings: COS7-hLAP1 lysate binding, 635 nm fluorescence, higher = more signal
# Sequence of Torsin-1A-interacting protein 1 (Homo sapiens) (Q5JTV8 whole entry, looked up): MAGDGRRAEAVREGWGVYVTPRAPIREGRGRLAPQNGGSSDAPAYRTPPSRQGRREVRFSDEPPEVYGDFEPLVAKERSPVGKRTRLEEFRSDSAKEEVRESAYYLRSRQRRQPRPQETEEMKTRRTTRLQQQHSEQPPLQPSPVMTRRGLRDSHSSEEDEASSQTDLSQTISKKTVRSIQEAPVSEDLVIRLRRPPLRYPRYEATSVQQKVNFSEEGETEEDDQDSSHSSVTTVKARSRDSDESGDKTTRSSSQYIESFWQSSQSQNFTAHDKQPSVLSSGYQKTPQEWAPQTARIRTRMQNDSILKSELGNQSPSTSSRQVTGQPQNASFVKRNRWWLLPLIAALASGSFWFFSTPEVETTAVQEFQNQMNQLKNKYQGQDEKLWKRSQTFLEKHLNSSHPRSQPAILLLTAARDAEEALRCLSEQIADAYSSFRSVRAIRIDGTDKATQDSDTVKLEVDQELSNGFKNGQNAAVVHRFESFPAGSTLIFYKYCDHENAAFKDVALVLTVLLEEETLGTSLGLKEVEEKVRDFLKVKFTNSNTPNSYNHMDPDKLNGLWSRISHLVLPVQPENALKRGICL
# [20] = target: Alpha-bungarotoxin (Bungarus multicinctus) (UniProt P60615); experiment: alpha-bungarotoxin binders on microarray, profiling panel, artefact control for SMM control protein annotation, biochemical, small-molecule microarray, Alexa647 label, 635/667 nm fluorescence (AID 1117); settings: alpha-BTX-A647 binding fluorescence, higher = more signal
# Sequence of Alpha-bungarotoxin (Bungarus multicinctus) (P60615 whole entry, looked up): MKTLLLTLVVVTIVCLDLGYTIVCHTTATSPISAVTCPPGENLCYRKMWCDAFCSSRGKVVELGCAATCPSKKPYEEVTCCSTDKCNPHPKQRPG
Compound,composite z-score [1],composite z-score [2],composite z-score [3],z-score [4],composite z-score [5],composite z-score [6],composite z-score [7],composite z-score [8],composite z-score [9],composite z-score [10],composite z-score [11],z-score [12],composite z-score [13],composite z-score [14],composite z-score [15],composite z-score [16],composite z-score [17],composite z-score [18],composite z-score [19],composite z-score [20]
C=CC[C@@H]1C=C[C@H](ON=C(C)CCC(=O)OC[C@H]2O[C@H](C#Cc3ccccc3)C=C[C@@H]2Oc2ccc(C)cc2)[C@@H](CO)O1,1.19,-0.0927,-0.515,-0.439 (inactive),1.16,1.01,0.298,1.04,0.606,-0.117,1.42,0.568,0.605,0.759,0.188,-0.0236,0.0639,-0.0463,0.728,0.742
C#CCCCON=C1[C@H]2CCn3c(=O)n(C)c(=O)n3[C@H]2[C@H](O)[C@@H]2O[C@H]12,0.325,-0.316,-0.548,0.0589 (inactive),0.478,0.832,0.719,0.938,0.811,0.213,0.371,0.818,0.503,-0.266,-0.792,-0.0486,0.0723,0.0762,0.35,0.0727
CO[C@H](C1CCCCC1)[C@H](C)C=CCC(=O)OCCCc1ccccc1,-0.023,-0.38,-0.708,-0.0118 (inactive),0.227,-0.518,0.471,0.201,0.287,0.332,-0.743,0.714,0.291,-0.376,-0.937,-0.0874,-0.366,-0.27,0.099,-0.051
CCC(=O)[C@@]1(O)C(=O)N2C(=C3C(=O)OCC[C@@H]31)N(Cc1ccccc1)C(C)=C(C(=O)OC)[C@H]2c1ccccc1,0.413,-0.302,-0.624,0.501 (inactive),0.241,0.554,0.43,0.429,0.873,-0.0748,0.403,0.0779,0.366,-0.368,-0.478,0.0108,-0.221,-0.369,0.478,-0.0321
CO[C@H]1COC(=O)[C@@H](Cc2ccccc2)NC(=O)[C@@H](C)COC(=O)CCC[C@@H]1C,-0.0517,-0.242,-0.539,-0.498 (inactive),0.517,-0.431,0.304,0.379,0.601,0.296,-0.573,-2.38,0.455,-0.273,-0.679,-0.0478,0.0278,-0.412,0.29,0.273
COC(=O)[C@@H]1CC[C@H](C)[C@@H](c2ccc(C)cc2)N1C(=O)c1ccc(C=NO[C@@H]2O[C@H](COC(C)=O)[C@@H](OC(C)=O)[C@H](OC(C)=O)[C@H]2OC(C)=O)cc1,0.32,-0.254,-0.393,-1.56 (inactive),0.666,0.798,0.323,0.92,0.374,-0.059,0.918,-0.465,0.368,0.0167,-0.371,-0.124,0.313,-0.0208,0.218,0.884
C#CCCCON=C1C[C@@H](O)[C@@H](O)[C@@H]2[C@@H]3C(=O)N(C(C)(C)C)C(=O)[C@@H]3CC[C@H]12,0.115,0.765,1.24,0.233 (inactive),-0.165,-0.656,-0.0084,-0.866,-0.996,0.615,-0.149,-0.134,-0.0304,-0.245,-0.0493,0.0926,-0.154,-0.0675,-0.0059,1.27
CON=C[C@@H](NS(=O)(=O)c1ccc(C)cc1)[C@H](C)C=CCC(=O)OC,0.571,-0.26,-0.447,-0.114 (inactive),0.0529,-0.435,0.314,0.224,0.611,1.33,-0.933,0.604,0.532,-0.654,-1.31,-0.128,0.0756,-0.425,0.22,-0.0634
COC(=O)CC=C[C@@H](C)[C@@H](C=NOC(C)CN1CCCc2nc(C)c(C)cc21)OC (stereo not given in full),0.465,-0.0071,-0.472,0.404 (inactive),0.407,0.522,0.538,0.406,0.866,-0.0511,0.633,-0.256,0.517,0.539,-0.733,0.133,-0.223,-0.291,0.106,1.43
CCOC(=O)[C@H](CC(C)C)NC(=O)CCC1CC(OC(=O)NCc2ccc3c(c2)OCO3)CC2(CCCC(COC(=O)NCC3CCCCC3)O2)O1 (stereo not given in full),0.74,-0.209,-0.62,-0.266 (inactive),0.651,0.532,0.379,1.22,0.681,-0.0703,1.39,-1.49,0.894,-0.0184,-0.381,-0.0087,0.131,-0.367,0.711,0.415
C#CCCCON=C1C[C@@H](O)[C@@H](O)[C@@H]2[C@@H]3C(=O)N(CC)C(=O)[C@@H]3CC[C@@H]12,0.254,-0.129,-0.697,0.401 (inactive),1.18,0.545,0.631,0.496,0.628,-0.236,0.431,-0.113,0.507,-0.4,-0.749,-0.164,-0.197,-0.133,0.586,1.27
